Results filed as inconclusive are left out. Where a call stands in place of a potency, no number is given. Calls of active or inactive are those of the source. The call rests on the fitted dose curve; in most records, active means well fitted inhibition curve with a large enough effect; inconclusive means small, poorly fitted or top-dose-only effect; inactive means flat fitted curve, though single readings scatter.
Molecular target: Calcium and integrin-binding protein 1 (Homo sapiens) (UniProt Q99828)
Experiment: Primary qHTS for Identification of Calcium Integrin Binding Protein 1 (CIB1) Competitor (AID 1508620);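 further: GST tagged CIB1 binding a fluorescein labelled alphaIIb integrin peptide tracer; top concentration of the series differs between compounds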
Conditions: CIB1-GST / FITC-alphaIIb peptide fluorescence polarization; series mostly up to 114 µM
How it was run: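 CIB1-GST (1 uM final) and compound incubated 15 min at room temperature before adding FITC-alphaIIb peptide tracer (100 nM final). Competition for binding read by fluorescence polarization (ex 480, em 540) after another 15 min at room temperature.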

Sequence of Calcium and integrin-binding protein 1 (Homo sapiens) (Q99828 whole entry, looked up): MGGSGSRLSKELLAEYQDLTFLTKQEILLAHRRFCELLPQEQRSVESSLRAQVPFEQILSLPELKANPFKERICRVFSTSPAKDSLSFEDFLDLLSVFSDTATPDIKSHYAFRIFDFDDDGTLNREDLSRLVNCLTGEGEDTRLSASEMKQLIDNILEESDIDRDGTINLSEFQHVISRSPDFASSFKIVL

| SMILES | Potency |
| --- | --- |
| COc1ccc([S+](=O)([O-])Nc2ccc(-c3nc4ccccc4[nH]3)cc2)cc1OC | inactive |
| Cc1ccc(OCCn2c(CCNC(=O)C3CCNCC3)nc3ccccc32)cc1 | inactive |
| CCc1ccc(NC(=O)C(=O)NNC(=O)Cc2ccc(Cl)c(Cl)c2)cc1 | inactive |
| CC(=O)Nc1ccc(S(=O)(=O)N2CCN(S(=O)(=O)c3ccc4c(c3)OCCO4)CC2)cc1 | inactive |
| COc1ccc(CNc2ccc(S(=O)(=O)Nc3nccs3)cc2)cc1O | inactive |
| N#Cc1c(-c2ccc(-c3ccccc3)cc2)no[n+]1[O-] | inactive |
| O=C(Nc1ccc(Br)c(Br)c1)Nc1nnc(-c2cccnc2)s1 | inactive |
| O=C(c1ccc(-c2cnc3c(O)cccc3c2)cc1)N1CCNCC1 | inactive |
| c1ccc(-c2nc(NCc3ccc(-c4cccnc4)cc3)c3ccccc3n2)cc1 | inactive |
| NC(=O)C1CCN(c2nc(-c3ccccc3-c3ccccc3)cs2)CC1 | inactive |
| CC1=C(C(=O)Nc2ccon2)C(c2ccccc2Br)N=C(Nc2nc3ccccc3o2)N1 (stereo not given) | inactive |
| Brc1ccccc1-c1nc(NCc2ccc(-c3cccnc3)cc2)c2ccccc2n1 | inactive |
| C=Cc1ccc(C(=O)N2CCCC(CCC(=O)N3CCN(c4ccccn4)CC3)C2)cc1 (stereo not given) | inactive |
| Oc1ccc(COC2CCCC2)c2cccnc12 | inactive |
| Cc1ccc(CN(C)c2ncnc3ccc(-c4ccc(C#N)n4C)cc23)o1 | inactive |
| Cc1cc(NC(=O)Nc2cccc(-c3ccncc3)n2)ccc1Cl | inactive |
| Cc1ccc(CNc2ncnc3ccc(-c4ccc(C(=O)N(C)C)o4)cc23)o1 | inactive |
| Cc1ccnc(NC(=S)N2CCN(c3cccc(C(F)(F)F)c3)C2)c1 | inactive |
| O=C(O)c1ccc2c(c1)C(=O)N([C@H](Cc1ccc3ccccc3c1)C(=O)O)C2=O | inactive |
| COc1ccc(C2c3ccc4ccccc4c3Oc3ncn(CCN4CCOCC4)c(=N)c32)cc1OC (stereo not given) | inactive |

| SMILES | Potency |
| --- | --- |
| CC1=C(C(=O)Nc2nc3ccccc3s2)C2(CCCC2)N=C(Nc2nc3ccccc3o2)N1 | inactive |
| Fc1cc(Nc2nc(-c3ccncc3)nc3ccccc23)ccc1-c1ccncc1 | inactive |
| Oc1ccc(CNc2ccccc2C(F)(F)F)c2cccnc12 | inactive |
| Cc1ccc(OCCn2c(CCNC(=O)c3ccc[nH]3)nc3ccccc32)cc1 | inactive |
| OCC#CCSc1nnc(-c2cccc3ccccc23)o1 | inactive |
| CCOc1ccccc1-c1nnc2n1N=C(c1cc(OC)cc(OC)c1)CS2 | inactive |
| Fc1cc(Cl)cc(-c2ccc(CNc3nc(-c4ccccc4C(F)(F)F)nc4ccccc34)cc2)c1 | inactive |
| Cc1cc(C)n2ncc(C(=O)Nc3ccc(C(C)(C)C)cc3)c2n1 | inactive |
| Cn1c2cc(B(O)O)sc2c2cnn(Cc3ccc(F)cc3F)c(=O)c21 | inactive |
| O=C(Nc1nnc(-c2ccncc2)s1)Nc1ccc(Cl)c2ccccc12 | inactive |
| CC(C)(C)N=Cc1c(-c2ccccc2)no[n+]1[O-] | inactive |
| COc1ccc(OC)c(NC(=O)C(OC(=O)CNC(=O)c2ccccc2)c2ccccc2)c1 (stereo not given) | inactive |
| Fc1cccc(CSc2nc3ncc(Br)cc3[nH]2)c1 | inactive |
| CCOc1ccc(CCNC(=O)c2cc3ccccc3o2)cc1OCC | inactive |
| N#CN1CCC(NC(=O)c2cccc(F)c2)CC1 | inactive |
| O=C(CN(Cc1cccc2ccccc12)C1CC1)Nc1ccc(N2CCOCC2)cc1 | inactive |
| Cc1cc(-c2nnc3n2CCC3)c(C)n1-c1ccccc1 | inactive |
| O=S(=O)(NN1CCOCC1)c1ccc(Br)cc1 | inactive |
| CCCCN(C)C(=O)Cn1nc(-c2ccc(C(C)(C)C)cc2)ccc1=O | inactive |
| Cn1c2cc(S(C)(=O)=O)sc2c2cnn(Cc3ccccc3F)c(=O)c21 | inactive |
